Reference: ChEMBL document CHEMBL3988442, “University of Dundee, Small-Polar-MMV Screening Library” (2021)

target: AMP-activated protein kinase, AMPK (Homo sapiens) (UniProt P54646+O43741+P54619+Q9UGJ0+Q9Y478+Q13131+Q9UGI9); test: AMP-dependent Kinase enzyme assay. An in vitro enzyme assay that detects ADP turnover that is directly proportional to AMPK activity. This uses naive AMPK that is activated during the assay with MK-8722; format: functional; set-up: scale not given: direction of the effect not stated beside the values; settings: 30 µM

Going from `Cc1nc2c(c(NCCNC(=O)C(C)C)n1)Cc1ccccc1OC2` to `CNc1cc2c(nn1)CCN(C(=O)c1ccccc1-n1cccn1)C2`, the Percent Effect falls from 3.56% to -15.3%.

First: Cc1cc(N2CCC3(CCCN(CCO)C3=O)C2)nc2cc(Cl)ccc12 (stereo not given)
Second: Cc1c(CN2CCCCC2)c(O)n(CCO)c(=O)c1C#N
The Percent Effect of the first is higher: 10% for the first, -415% for the second.

Compared with `CCCn1cc(NC(=O)c2cccc(CN3CC=CC3)c2)nn1`, `Cn1cc(CN(C(=O)c2ccc(O)c(Cl)c2)C2CC2)cn1` is higher in Percent Effect: 3.97% for the first, 10.3% for the second.

Going from `Cc1ccc(CN(C(=O)NC2CCS(=O)(=O)C2)C2CC2)o1` (stereo not given) to `CCc1ccc(C(=O)NCC2CCCN2CC)o1` (stereo not given), the Percent Effect falls from 1.3% to 0.975%.

First: COc1ccc2c(c1)CCCN2C(=O)NC1CCCCNC1=O (stereo not given)
Second: COc1ccc2c(c1)OCC(C(=O)NCc1nc3c(s1)CCCC3)C2 (stereo not given)
The Percent Effect of the first is lower: 2.81% for the first, 8.94% for the second.

First: CCN(C)Cc1cccc(CNC(=O)NCCc2ccccn2)c1
Second: Cc1ncoc1C(=O)N1CCOC(Cc2ccccc2)C1 (stereo not given)
The Percent Effect of the first is lower: 3.33% for the first, 8.13% for the second.

Going from `CC(C)n1ccnc1C1CCN(c2nccc(C(F)(F)F)n2)CC1` to `FC(F)(F)c1cccc(OC2CCN(Cc3c[nH]cn3)CC2)c1`, the Percent Effect rises from 15.9% to 18%.

First: CC(C)N(C)C(=O)C1CCN(Cc2cnc3ccccn23)CC1
Second: Cn1cc(CN2CCCC(O)C2)c(-c2ccccc2F)n1 (stereo not given)
The Percent Effect of the first is lower: -1.05% for the first, 5.23% for the second.

Going from `CCc1noc(CN2CCN(C(=O)OC(C)(C)C)C(C)C2)n1` (stereo not given) to `CC(C)(C)C(=O)N1CCCC1c1cc(CO)[nH]n1` (stereo not given), the Percent Effect rises from 6.06% to 14.4%.

Going from `O=C(c1coc(COc2ccccc2F)n1)N1CCCO1` to `COc1cccc(C(C(=O)O)N2CCSCC2)c1F` (stereo not given), the Percent Effect falls from 6.72% to -1.18%.

Going from `CC(C)c1nnc(CN2CC(n3cccn3)C2)o1` to `CCc1noc(C(C)N2CCc3c(ncn3C3CC3)C2)n1` (stereo not given), the Percent Effect rises from -4.54% to 14.3%.

Compared with `O=C(COc1cccnc1)NCc1nncn1C1CCCCC1`, `COCCC(=O)N1CCC(c2nnc(-c3ccsc3)o2)CC1` is higher in Percent Effect: -3.67% for the first, 2.43% for the second.

Going from `COC(=O)c1ncccc1N1CCN(C(=O)CN2CCOCC2)CC1` to `CCOc1cc(NC(=O)N2CCC3(CCOCC3)C2)ccc1C`, the Percent Effect falls from 5.94% to -0.853%.

Compared with `Cc1cc(C(=O)NC(C)Cc2ccc(N(C)C)cc2)n(C)n1` (stereo not given), `COC(=O)c1ccc(OCCn2cnc(C#N)n2)cc1` is lower in Percent Effect: 11.6% for the first, 0.636% for the second.

Going from `NCC(CO)Cc1ccc(OC(F)(F)F)cc1` (stereo not given) to `COC(CNC(=O)c1ccoc1)c1cccc(Cl)c1` (stereo not given), the Percent Effect rises from -4.6% to -1.5%.

Going from `Cc1noc(C)c1C(=O)N1CCC(c2cc3cnccc3[nH]2)CC1` to `Cc1noc(C2CCCN(Cn3cc(Br)cn3)C2)n1` (stereo not given), the Percent Effect falls from 16.4% to -2.31%.

First: Cc1cc(Br)ccc1C(=O)Nc1c(C(N)=O)n[nH]c1C
Second: Cc1noc(CS(=O)(=O)c2cc(F)ccc2F)n1
The Percent Effect of the first is higher: 1.52% for the first, -0.296% for the second.

First: O=C(CCn1cncn1)N1CCCC(CO)(CCCc2ccccc2)C1 (stereo not given)
Second: Cn1ccnc1C1(O)CCN(C(=O)CCc2ccccc2)CC1
The Percent Effect of the first is lower: 0.934% for the first, 8.55% for the second.

Compared with `CC(=O)N1CCN(CCNC(=O)NC(C)Cn2ccnc2)CC1` (stereo not given), `CN1CCN(CCNC(=O)c2sccc2C2CC2)CC1` is higher in Percent Effect: -2.62% for the first, 3.89% for the second.

First: CC(C)(CNC(=O)c1ccco1)NC(=O)OC(C)(C)C
Second: CC(NCc1cnc(N2CCN(C)CC2)nc1)c1ccc(F)cc1 (stereo not given)
The Percent Effect of the first is lower: -6.6% for the first, -1.25% for the second.
